Assay results reported in PubChem BioAssay (Tox21).
Unmarked numbers belong to inactive results. Calls of active or inactive are those of the source. The call rests on the fitted dose curve; in most records, active means well fitted cell-killing curve with a large enough effect in the repeat runs; inconclusive means weak or mixed curves, or effect the other way; inactive means flat fitted curve, though single readings scatter.

Test: qHTS assay to identify small molecule HDAC inhibitors - cell viability counter screen (AID 1259365); further: nearly all actives have a fitted effect of over 50% in size
Conditions: HCT-116 viability, CellTiter-Glo ATP luminescence, 2 h; series mostly up to 92.4 µM; activity change, negative = cytotoxicity: at the top concentration
In short: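 To flag cytotoxic hits, 1,500 wild-type HCT-116 cells per well, plated the day before, receive test compounds for 2hr at 37 C before CellTiter-Glo reagent and a luminescence read.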
On the % scale 0 is the no-effect control and ±100 the full control effect.

Compound | outcome | activity change, negative = cytotoxicity
CCCCC(CC)COC(=O)c1ccc(C(=O)OCC(CC)CCCC)c(C(=O)OCC(CC)CCCC)c1 (centres undefined) | inactive | –
C[C@]12CCC(=O)C(O)=C1CC[C@@H]1[C@@H]2CC[C@]2(C)C(=O)CC[C@@H]12 | inactive | –
Oc1cc(Cl)ccc1Oc1ccc(Cl)cc1Cl | – | -9.71% [at 42.5 µM]
CCC(C)(c1ccc(O)cc1)c1ccc(O)cc1 | inactive | –
O=C(NC(=O)c1c(F)cccc1F)Nc1ccc(Cl)cc1 | inactive | –
c1cc(OCC2CO2)ccc1Cc1ccc(OCC2CO2)cc1 (centres undefined) | inactive | –
C#CCOS(=O)OC1CCCCC1Oc1ccc(C(C)(C)C)cc1 (centres undefined) | inactive | –
CCN(CC)C(=O)SCc1ccc(Cl)cc1 | inactive | –
CC(C)Oc1cc(-n2nc(C(C)(C)C)oc2=O)c(Cl)cc1Cl | inactive | –
O=C(Nc1ccc(Br)cc1)c1cc(Br)cc(Br)c1O | inactive | –
CNC(=O)Oc1cccc2c1OC(C)(C)O2 | inactive | –
CC(C)=CC1C(C(=O)OCc2coc(Cc3ccccc3)c2)C1(C)C (centres undefined) | inactive | –
NNC(N)=S | inactive | –
Nc1cccnc1 | inactive | –
CN(C)c1ccc(C(=O)c2ccc(N(C)C)cc2)cc1 | inactive | –
N#Cc1cc(Br)c(O)c(Br)c1 | inactive | –
O=[N+]([O-])c1ccc(O)c([N+](=O)[O-])c1 | inactive | –
CCN(CC)C(=O)/C(Cl)=C(\C)OP(=O)(OC)OC | inactive | –
Oc1cc(Cl)c(Cl)cc1Cl | inactive | –
CCOC(=S)S | inactive | –
COP(=S)(OC)Oc1ccc([N+](=O)[O-])cc1 | inactive | –
O=S(=O)(Oc1ccc(Cl)cc1)c1ccc(Cl)cc1 | inactive | –
N#CC(Br)Br | inactive | –
CCOP(=S)(OCC)O/N=C(\C#N)c1ccccc1 | inactive | –
